# ALOX12 inh: inhibitors of human 12S-lipoxygenase ALOX12 | Potency, µM (titrated, usually from 108 µM), inactives show top-dose activity change, negative = inhibition, actives largely listed as inhibitors | P18054 | 1.1% of 580,000 active | purified 12hLO, xylenol orange hydroperoxide absorbance; also: % is scaled to controls: 0 for no effect and ±100 for the full control effect
# Target sequence (P18054 whole entry, looked up): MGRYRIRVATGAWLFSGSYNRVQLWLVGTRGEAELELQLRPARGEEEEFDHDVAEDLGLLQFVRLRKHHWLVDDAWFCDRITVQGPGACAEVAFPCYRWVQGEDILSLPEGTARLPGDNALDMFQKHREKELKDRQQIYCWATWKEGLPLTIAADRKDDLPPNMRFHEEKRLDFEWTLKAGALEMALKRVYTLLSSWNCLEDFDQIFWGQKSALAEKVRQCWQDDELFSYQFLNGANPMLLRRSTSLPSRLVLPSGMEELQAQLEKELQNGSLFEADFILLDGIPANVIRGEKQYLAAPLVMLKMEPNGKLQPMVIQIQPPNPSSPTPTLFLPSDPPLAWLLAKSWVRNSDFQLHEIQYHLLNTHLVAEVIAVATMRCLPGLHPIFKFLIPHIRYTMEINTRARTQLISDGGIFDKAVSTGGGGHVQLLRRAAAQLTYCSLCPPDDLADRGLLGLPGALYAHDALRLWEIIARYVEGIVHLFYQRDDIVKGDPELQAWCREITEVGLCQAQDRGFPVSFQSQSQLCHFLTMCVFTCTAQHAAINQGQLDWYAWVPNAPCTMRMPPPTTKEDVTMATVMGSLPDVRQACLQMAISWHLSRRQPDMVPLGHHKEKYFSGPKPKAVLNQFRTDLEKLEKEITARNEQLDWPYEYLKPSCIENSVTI
#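 Hydroperoxide product was detected by ferrous iron/xylenol orange as the 573 to 405 nm absorbance ratio. Arachidonic acid at 40 uM (final) was turned over for 30 min at room temperature by 150 nM human 12hLO, pH 7.0 Hepes buffer, after 15 min compound preincubation.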
# GRP78 ERSR act: induces the endoplasmic reticulum stress response in human glioma cells; U87-MG GRP78 promoter luciferase reporter, 16 h; Potency, µM, without a hit: top-dose activation, most hits filed as activators; 0.02% of 420,000 active; AID 602332; also: series mostly up to about 76 µM; % of control where 0% means no effect; nearly all actives have a fitted effect of over 35% in size
#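 Stably transfected U87-MG human glioma cells carrying a GRP78-based luminescent sensor were seeded at 1000 cells/well, pin-dosed with compounds and incubated 16 h. Luciferase reagent was then added, and end-point luminescence was read after 10 min at room temperature.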
# Sfp inh: inhibitors of Bacillus subtilis Sfp phosphopantetheinyl transferase; Biochemical Sfp PPTase activity, qHTS; Potency, µM, without a hit: largest response in the series, negative = inhibition, most hits filed as inhibitors; 3.5% of 310,000 active; AID 1490;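 also: the enzyme is Sfp with the accession as filed and its product quenches rhodamine fluorescence; 0% = enzyme reaction without inhibitor and -100% = no enzyme wells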
#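 Sfp 15 nM + cpd, 15 min RT; start w/ rhodamine-CoA 5 uM, BHQ-2-YbbR 12.5 uM (final); 50 mM Hepes pH 7.6, 10 mM MgCl2, 0.01% NP-40, 0.01% BSA; read 525/598 nm at 0 and 30 min.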
# VDR inhibitor: inhibitors of human vitamin D receptor. P11473. VDR-SRC2-3 peptide fluorescence polarization, 2 h. Potency, µM, without a hit: max response, negative = inhibition, hits mostly inhibitors. 0.93% of 400,000 active; also: % is scaled to controls: 0 for no effect and ±100 for the full control effect
#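 FP read-out; VDR + SRC2-3 coactivator peptide; 23 nl compound by pintool; 2 h RT incubation; reagents held at 4 deg C, protected from light.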
# G9a inh: G9a (human) methyltransferase inhibition; Q96KQ7; G9a H3K9 monomethylation, AlphaScreen, 2 h; Potency, µM (doses to about 102 µM), for the others: top-dose activity, negative = inhibition, hits mostly inhibitors; 8.8% of 350,000 active; AID 504332; also: % is scaled to controls: 0 for no effect and ±100 for the full control effect; nearly all actives have a fitted effect of over 75% in size
#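 Signal arises when biotinylated H3K9 peptide, once monomethylated, bridges streptavidin donor and antibody-captured acceptor beads. Enzyme at 20 nM was preincubated 15 min with test compounds; peptide 500 nM and SAM 20 uM then reacted for 2 h.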
# * hit, by the source's call; ? = inconclusive; / = no result shown; [ ] = another dose, or the depositor's remark. Many of the other results were omitted from the sample, so hits are more common in it than they were. Calls follow the shape of the dose curve; as a rule, active = well fitted curve in the direction sought with a large enough effect; inconclusive = small, poorly fitted or top-dose-only effect, or another doubt; inactive = no such curve, though single readings can be large; an effect the other way counts as inactive or inconclusive. Potency is read from the fitted curve at half-maximal effect.
SMILES,ALOX12 inh,GRP78 ERSR act,Sfp inh,VDR inhibitor,G9a inh
CCc1ccc(NC(=O)C(C)Sc2nc(-c3ccco3)c(C#N)c(=O)[nH]2)cc1 (configuration not stated),?,1%,-11%,?,50µM*
Cc1ccc(CN2CCSc3ccc(C(=O)Nc4ccc(Cl)cc4)cc32)cc1,?,3%,/,-8%,9%[59 µM]
Cc1ccc2c(c1)SC(C(=O)O)C2 (configuration not stated),-24%,/,/,/,/
O=C(NCc1ccccc1CN1CCCCC1)c1ccccc1N1CCCC1=O,-18%,-4%,/,1%,-11%[2.33 µM]
CN(C)C(=O)C1=NOC2CN([S+](C)(=O)[O-])CC12 (configuration not stated),3%[12.5 µM],/,/,/,/
CCOC(=O)c1sc(NC(=O)CSc2nc(C)cc(-c3ccccc3)n2)c(C#N)c1C,0%,-5%,8.9µM*,-9%,?
CN1C(=O)C(C2(O)C(=O)N(Cc3ccccc3)c3cc(Br)ccc32)c2ccccc21 (configuration not stated),-5%,/,/,/,/
COc1ccc(-c2nnc3ccc(SCC(=O)N4CCCCC4)nn23)cc1OC,-1%,-4%,18%,-10%,?
Cc1cc(OCCCCCN2CCCC2)ccc1Cl,?,0%,-24%,-18%,10µM*
CSc1ccccc1NC(=O)CN(C)CC(=O)Nc1c(F)cccc1F,8%,-3%,-58%,-15%,7.9µM*
CCc1cc2c(=O)n(Cc3ccco3)c(SCC(=O)NCC3CCCO3)nc2s1 (configuration not stated),-17%,-2%,-9%,0%,25%[59 µM]
COc1ccc(C(=O)NCc2nnc(SCC(=O)N3CCCCC3)o2)cc1OC,-26%,-2%,-13%,-4%,79µM*
Cc1ccc2c(c1)N(C)/C(=C/c1cccc[n+]1C)S2,?,0%,-24%,-3%,6.3µM*
C=CCn1c(C)c(/C=C/c2cc[n+](C)cc2)c2ccccc21,-34%,-2%,-3%,-18%,45µM*
O=C1C(=O)N(CCN2CCOCC2)C(c2cccnc2)/C1=C(/O)c1ccccc1 (configuration not stated),/,/,7%,/,-6%[12.7 µM]
COC(=O)c1scc(C#N)c1N/N=C(\C#N)S(=O)(=O)c1ccc(Cl)cc1,?,-2%,25%,?,45µM*
Cc1ccc(S(=O)(=O)N=Nc2c(O)[nH]c3ccccc23)cc1C,?,-5%,-1%,-19%,4.5µM*
O=C(Nc1cccc(-c2nnc3n2CCCC3)c1)NC1CCCC1,18%,/,/,/,/
Nc1ccc(C(=O)OCC(=O)Nc2ccc3c(c2)OCO3)cc1[N+](=O)[O-],21%,-1%,11%,-2%,-41%[59 µM]
CNS(=O)(=O)c1cc(C(=O)NCc2coc(-c3cccs3)n2)cc(C)c1C,-4%,/,/,/,/
C=CCN(c1ccccc1OC)S(=O)(=O)c1ccc(Cl)c(C(=O)Nc2ccc(N3CCOCC3)cc2)c1,-18%,0%,6%,19%,25µM*
C=CC(=O)Nc1sc2c(c1C(N)=O)CCCC2,-2%,-9%,/,9%,-14%[2.33 µM]
CCC(C)(C)NC(=O)/C=C/c1ccc(OC)c(OC)c1,6%,/,/,/,/
Cc1ccc(NC(=O)COC(=O)/C=C/c2cccc(Cl)c2)cc1S(=O)(=O)N1CCOCC1,-28%,-3%,17%,-1%,40µM*
CC(C)c1ccc2c(c1)C(c1ccc(N3CCOCC3)cc1)=NNC(c1cccs1)=N2,0%,13%,13%,-14%,45µM*
SMILES,ALOX12 inh,GRP78 ERSR act,Sfp inh,VDR inhibitor,G9a inh
CCNC(=S)Nc1cc(C)ccn1,-29%,8%,?,-8%,1µM*
COc1c(O)c(O)cc2c1oc1c3cc(C)ccc3oc(=O)c21,/,/,79µM*,/,/
O=C1C(Nc2ccc(O)cc2)=C/C(=N/S(=O)(=O)c2cccs2)c2ccccc21,?,-14%,-4%,-20%,11µM*
CC(C)(O)C1Cc2cc(/C=C/C(=O)O)c(O)cc2O1 (configuration not stated),?,-4%,6.3µM*,?,2µM*
CCc1nnc(NC(=O)c2cc(-c3ccco3)nc3ccccc23)s1,?,-1%,-14%,-9%,50µM*
Cc1sc2nc(-c3cccs3)nc(N3CCCN(C)CC3)c2c1C,/,/,56µM*,/,-26%[59 µM]
Cc1ccc(NC(=S)N(CCCN2CCOCC2)Cc2cccs2)c(C)c1,8%,-5%,25µM*,-3%,?
Cc1cc(C)c2nc3s/c(=C/c4ccc5c(c4)n(C)c(=O)n5C)c(=O)n3c2c1,/,/,20µM*,/,?
O=C1C=CC(=O)N1Cc1ccncc1,?,-3%,/,-12%,/
O=C(CSc1ncnc2ccccc12)Nc1ccccc1C(=O)Nc1ccc(Cl)cc1,-3%,/,/,/,/
Cc1ccc(/C=C2/NC(=O)N(Cc3ccccc3F)C2=O)o1,?,-2%,14µM*,79µM*,32µM*
Cc1cccc(-c2cc(Nc3ccc(C(=O)N(C)Cc4ccccc4)cc3)ncn2)c1,7%,/,/,/,/
CC(=O)c1ccccc1OCCCN1CCCCC1,?,-1%,?,1%,11µM*
COc1cc(/C=C(\C#N)C(N)=O)cc(CSc2nc3ccccc3s2)c1O,?,1%,-8%,-16%,5µM*
Cc1ccc2nc(-c3ccc(NC(=O)C(F)(F)F)cc3)sc2c1,-14%,-6%,/,-12%,-37%[59 µM]
Cc1ccc(NCSc2ccc(Cl)cc2)cc1,-12%,6%,/,-7%,/
CCOc1ccc(/C=C2\SC(=S)N(N3C(=O)C4CC4C3=O)C2=O)cc1 (configuration not stated),-8%,-1%,-27%,-28%,40µM*
CCCNC(=O)C(C)Sc1nc(-c2ccco2)nc2ccccc12 (configuration not stated),1%,/,/,/,/
O=C(Cc1c[nH]c2ccccc12)N1CCC2(CC1)CC(CO)N(C(=O)c1ccccc1)C2 (configuration not stated),0%,/,/,/,/
CCN(CC)S(=O)(=O)c1cccc(-c2nnc(SCc3nnc(-c4cccs4)o3)n2N)c1,0%,-4%,-10%,1%,50µM*
CCn1c(CN(c2ccccc2)S(C)(=O)=O)nnc1SCC(=O)c1cc(C)n(C2CC2)c1C,-69%,/,/,/,/
COc1ccc(NC(=O)Cn2c(C)cc3nc4n(c(=O)c32)CCCCC4)cc1Cl,3%,/,/,/,/
COc1cc(C(=O)NCc2c(C)nn(Cc3ccccc3)c2C)cc(Cl)c1OC,-17%,/,/,/,/
Clc1ccc(Oc2ccc3nnnn3n2)c(Br)c1,11%,/,/,/,/
c1ccc(OCc2nn3c(Cn4cnc5ccccc54)nnc3s2)cc1,?,0%,?,?,?

# Source: PubChem BioAssay
